Sampled rows, rich in hits. Any-hit rate of the full collection: about 7.1%.
IL-1B inflam inh – qHTS for Inhibitors of Inflammasome Signaling: IL-1-beta AlphaLISA Primary Screen; THP-1 LPS/ATP IL-1B secretion, AlphaLISA, 16 h; active compounds read low; activity change, % at 57.5 µM; hit rate 4.7% among 360,000; in the data active = activity change below about -50%; inconclusive = mostly about -30% to -49%
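Secreted IL-1B measured by AlphaLISA bead assay after 16 h compound exposure of THP-1 cells; compounds (final up to 57.5 uM) added 1 h before LPS (250 ng/mL) and ATP (1.25 mM) stimulation; lower signal means less secretion.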
PINK1 modulator – A Quantitative High throughput Screen to Identify Chemical Modulators of PINK1 Expression; AID 624263, 2012; Potency, µM (series often up to 76.6 µM), usual class: activators; hit rate 0.2% among 410,000; PINK1 immunofluorescence, high-content cytometry, 24 h; active = well fitted activation curve with a large enough effect; inconclusive = small, poorly fitted or top-dose-only effect; cell line not stated here; note: nearly all actives have a fitted effect of over 65% in size
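Compound titrations (5 concentrations, 24 h) on a stable cell line; DMSO and CCCP controls. Endpoint: fixed-cell PINK1 immunofluorescence with mitochondrial, cell and nuclear markers, scanned by microplate cytometer.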
S2 tox – Viability Counterscreen for Primary qHTS for Inhibitors of ATXN expression. S2 cells (HEK-293 line with an ATXN2-luciferase reporter) viability, CellTiter-Fluor protease fluorescence, 24 h. Potency, µM (titrated, usually from 56.7 µM), hits mostly cytotoxic. hit rate 0.49% among 400,000. AID 651635, 2014; note: nearly all actives have a fitted effect of over 40% in size
ATXN2 expr inh – Primary qHTS for Inhibitors of ATXN expression; AID 1745845, 2022; HEK-293 ATXN2-luciferase reporter, luminescence, 24 h; Potency, µM (titrated, usually from 57 µM), actives largely listed as inhibitors; hit rate 0.72% among 360,000; note: nearly all actives have a fitted effect of over 55% in size
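qHTS (up to 57 uM final) was run with 24 h compound exposure of reporter cells at 37 °C. Each well was multiplexed: SteadyGlo luminescence measured ATXN2-luciferase expression after a fluorogenic Gly-Phe-AFC viability readout (25 uM final).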
MCF10A rerep – A quantitative high throughput screen for small molecules that induce DNA re-replication in MCF 10a normal breast cells. MCF 10A DNA re-replication, Hoechst nuclear intensity, 48 h. Potency, µM (highest dose often 46.1 µM), usual class: activators. hit rate 2.9% among 350,000. AID 624296, 2012; note: nearly all actives have a fitted effect of over 50% in size
SW480 rereplic – A quantitative high throughput screen for small molecules that induce DNA re-replication in SW480 colon adenocarcinoma cells. SW480 DNA re-replication, Hoechst DNA content imaging, 48 h. Potency, µM (series often up to 46.1 µM), hits mostly activators. hit rate 1.8% among 340,000; note: nearly all actives have a fitted effect of over 55% in size
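Hoechst fluorescence of nuclei (405 nm excitation, 500-530 nm emission) measured by plate-scanning imager after 48 hr compound exposure at 37 C; re-replication scored as increased number of nuclei with elevated intensity.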
Hits are given with their value. Unless noted, calls come from the whole dose curve; as a rule, active = well fitted curve in the direction sought with a large enough effect; inconclusive = small, poorly fitted or top-dose-only effect, or another doubt; inactive = no such curve, though single readings can be large; an effect the other way counts as inactive or inconclusive.

`CCOc1ccc(C(=O)c2cn(Cc3ccc(OC)cc3)c3cc(OC)c(OC)cc3c2=O)cc1` gave PINK1 modulator inactive, S2 tox inconclusive and ATXN2 expr inh inconclusive.
Cc1ccc2cccc(NS(=O)(=O)c3ccccc3)c2n1 was read as IL-1B inflam inh inactive, PINK1 modulator inactive, ATXN2 expr inh inactive, MCF10A rerep 3.3µM and SW480 rereplic inconclusive.
`O=C(Nc1nnc(-c2ccc(F)cc2)o1)C1CCCN1S(=O)(=O)c1cccs1` (configuration not stated) gave IL-1B inflam inh -76, PINK1 modulator inactive, S2 tox inactive, ATXN2 expr inh inactive, MCF10A rerep inactive and SW480 rereplic inconclusive.
`Clc1ccc2c(N/N=C/c3cccc(Br)c3)ccnc2c1` gave IL-1B inflam inh -99.2, PINK1 modulator inactive, ATXN2 expr inh inconclusive, MCF10A rerep inconclusive and SW480 rereplic inconclusive.
`Cc1cc(N/N=C/c2ccc(Cl)cc2)nc(NCc2ccccc2)n1` gave IL-1B inflam inh -83.9, PINK1 modulator inactive, S2 tox inconclusive, ATXN2 expr inh inactive, MCF10A rerep inconclusive and SW480 rereplic inconclusive.
`Nc1cc(Nc2ccccc2)c2nonc2c1[N+](=O)[O-]` gave IL-1B inflam inh inactive, PINK1 modulator 45µM, S2 tox inactive, ATXN2 expr inh inactive, MCF10A rerep inconclusive and SW480 rereplic inactive.
`COc1ccc(-c2cc(C(F)(F)F)n3nc(C(=O)N(C)Cc4ccccc4)cc3n2)cc1OC` gave IL-1B inflam inh inactive, PINK1 modulator inactive, S2 tox inconclusive, ATXN2 expr inh inactive, MCF10A rerep inconclusive and SW480 rereplic 21µM.
Screening CCOc1ccc(C(=O)CC(C(=O)O)N2CCN(Cc3ccccc3)CC2)cc1 (configuration not stated) returned IL-1B inflam inh inactive, PINK1 modulator inactive, S2 tox inactive, ATXN2 expr inh inactive, MCF10A rerep 16µM and SW480 rereplic inactive.
For COc1ccc(-c2nnc(SCC(=O)Nc3cccc(C(F)(F)F)c3)s2)cc1 the results were PINK1 modulator inactive, S2 tox inactive and ATXN2 expr inh inactive.
Screening COc1ccc(Cl)cc1C(=O)Nc1ccc(NC(=O)C(C)C)cc1 returned IL-1B inflam inh -59.8, PINK1 modulator inactive, S2 tox inactive, ATXN2 expr inh inactive, MCF10A rerep inconclusive and SW480 rereplic inactive.
For Cc1ccc(/C(=N/Nc2ncnc3ccccc23)C(=O)O)cc1 the results were IL-1B inflam inh inactive, PINK1 modulator inactive, S2 tox inactive, ATXN2 expr inh inactive, MCF10A rerep inactive and SW480 rereplic 18µM.
Screening CN1CCc2c(c3c(n2C)CCN(C)C3c2ccc(F)cc2)C1c1ccc(F)cc1 (configuration not stated) returned IL-1B inflam inh inactive, PINK1 modulator inactive, S2 tox inactive, ATXN2 expr inh inactive, MCF10A rerep inactive and SW480 rereplic inactive.
COc1ccc(Nc2nnc(-c3ccc(C)c(S(N)(=O)=O)c3)c3ccccc23)cc1 was read as PINK1 modulator inactive, S2 tox inactive and ATXN2 expr inh inactive.
C[C@@H]1CN(Cc2ccc3c(c2)CN(Cc2cccn2-c2ccccn2)CCO3)C[C@H](C)O1 was read as PINK1 modulator inactive and S2 tox inactive.
O=S(=O)(c1ccc(Cl)s1)N1CCN(c2ncccn2)CC1 was read as IL-1B inflam inh inactive, PINK1 modulator inactive, S2 tox inactive, ATXN2 expr inh inactive, MCF10A rerep 18.4µM and SW480 rereplic inactive.
COC(=O)c1[nH]c2ccccc2c1NC(=O)CN1CCCCCC1 was read as IL-1B inflam inh inactive, PINK1 modulator inactive, S2 tox inactive, ATXN2 expr inh inactive, MCF10A rerep inactive and SW480 rereplic inactive.

High-throughput results from PubChem.
